From PubChem BioAssay
Shown are actives, neighbours in structure and some others; about 1.2% of the full set was active somewhere.
VLA-4 inh = inhibition in a human VLA-4 binding assay; VLA-4 expressing cells, ligand binding flow cytometry; inhibition, % (about 7 µM as worked out from the volumes in the protocol); hit rate 0.2% among 330,000; in the data active = inhibition above about 50%
Target sequence (P13612 whole entry, looked up): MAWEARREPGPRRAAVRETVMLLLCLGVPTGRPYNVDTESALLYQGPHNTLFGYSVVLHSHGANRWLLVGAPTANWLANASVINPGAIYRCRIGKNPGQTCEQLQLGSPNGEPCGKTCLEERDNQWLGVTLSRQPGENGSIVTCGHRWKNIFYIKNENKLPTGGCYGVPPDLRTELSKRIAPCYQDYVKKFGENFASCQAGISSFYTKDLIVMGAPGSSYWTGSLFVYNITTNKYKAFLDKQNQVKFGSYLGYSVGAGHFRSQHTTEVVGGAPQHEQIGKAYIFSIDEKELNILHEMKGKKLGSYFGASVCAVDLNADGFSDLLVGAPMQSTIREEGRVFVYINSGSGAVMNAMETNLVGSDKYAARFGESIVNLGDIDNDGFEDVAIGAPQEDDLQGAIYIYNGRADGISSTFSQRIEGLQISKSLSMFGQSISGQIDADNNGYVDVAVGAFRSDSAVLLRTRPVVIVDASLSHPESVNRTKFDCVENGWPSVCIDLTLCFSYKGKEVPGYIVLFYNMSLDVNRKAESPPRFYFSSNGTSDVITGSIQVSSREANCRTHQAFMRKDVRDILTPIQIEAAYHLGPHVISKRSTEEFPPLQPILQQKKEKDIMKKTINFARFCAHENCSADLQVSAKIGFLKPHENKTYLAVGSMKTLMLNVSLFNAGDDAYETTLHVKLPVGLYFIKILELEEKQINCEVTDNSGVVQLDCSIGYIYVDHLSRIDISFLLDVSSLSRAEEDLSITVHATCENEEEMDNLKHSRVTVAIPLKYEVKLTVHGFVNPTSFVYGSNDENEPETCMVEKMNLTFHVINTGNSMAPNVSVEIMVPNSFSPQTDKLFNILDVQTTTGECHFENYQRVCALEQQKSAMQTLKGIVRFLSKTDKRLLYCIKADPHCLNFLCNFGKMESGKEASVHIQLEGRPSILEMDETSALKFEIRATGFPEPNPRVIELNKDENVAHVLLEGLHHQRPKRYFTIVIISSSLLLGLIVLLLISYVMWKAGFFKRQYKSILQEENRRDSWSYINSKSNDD
pCIP destab = compounds decreasing mouse p/CIP protein stability; Q05BA5; F442A p/CIP-EGFP cells, EGFP fluorescence, 16 h; decrease of EGFP signal, % at 10 µM; hit rate 0.01% among 290,000; AID 1984;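 active = EGFP signal decrease of at least 30% at 10 µM or well 3 SD below plate mean, unless failing retest; inactive = the rest, including hits failing retest or dose response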
JMJD2C inh = blocks human GASC-1 demethylase activity; hit rate 0.069% among 330,000; GST-JMJD2C(1-420) H3K9me3 demethylation, DELFIA europium; inhibition, % at 2.35 µM; Q9H3R0;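 active = more than half of a compound's replicate wells show inhibition beyond 50%, single wells judged on their own value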;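 also: signal counts dimethyl H3K9 product captured on neutravidin plate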
GPR7 antag = antagonists of human GPR7 (neuropeptides B/W receptor 1) | GPR7-expressing cells, fluorescence antagonist assay | inhibition, % at 4.4 µM | hit rate 1.1% among 290,000; in the data active = inhibition above about 16%, passing the limit was not always enough;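 also: cells stimulated with the agonist NPW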
GPR7 antag conf = confirmation of human GPR7 antagonists; shares compounds with GPR7 antag; GPR7-expressing cells, calcium fluorescence antagonist mode; inhibition, % at 4.4 µM; hit rate 52% among 2,400; AID 1952; in the data active = inhibition above about 24%;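 also: stimulated with the GPR7 agonist NPW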
MCHR1 antagonist = counter-screen for GPR7 antagonists: antagonists of human MCHR1 | shares compounds with GPR7 antag | MCHR1-expressing cells, fluorescence antagonist assay | inhibition, % at 4.4 µM | hit rate 62% among 2,400 | AID 2148; in the data active = inhibition above about 22%
Hits are given with their value; . = inactive; / = no result shown.

SMILES	VLA-4 inh	pCIP destab	JMJD2C inh	GPR7 antag	GPR7 antag conf	MCHR1 antagonist
Cc1ccccc1C1CC(c2ccccc2)Nc2ncnn21 (stereo not drawn)	.	.	.	.	/	/
C=C(C)C(=O)Nc1cccc(C2=NOC3(C2)C[C@@H](C(N)=O)N(C(=O)c2cc([N+](=O)[O-])cc([N+](=O)[O-])c2C)C3)c1 (stereo partly drawn)	.	.	.	/	/	/
CC(=O)c1ccc(NC(=O)CNC2CCCCC2)cc1	.	.	.	36	.	.
O=C(CS(=O)CC(=O)NC12CC3CC(CC(C3)C1)C2)Nc1ccc(F)cc1 (stereo not drawn)	.	.	.	.	/	/
CCCSc1cc(N2CCOCC2)nc(-c2ccccc2Cl)n1	.	.	.	.	/	/
CCc1ccc(CNC(=O)CCC(=O)N2Cc3cccc(OC)c3Oc3ncccc32)cc1	.	.	.	23	.	.
CCc1ccc(-n2c(SCC(=O)N3Cc4ccccc4CC3C(=O)O)nnc2-c2ccncc2)cc1 (stereo not drawn)	.	.	.	21	.	.
N#Cc1cccc(NC(=O)COc2ccc(-n3ccnc3)cc2)c1	.	.	.	23.8	.	44.4
On1onc2c3cc(-c4ccccc4)nc3ccc21	.	.	.	30	.	67
CCCCC(c1nnnn1C1CCCC1)N1CCN(C2CCCCC2)CC1 (stereo not drawn)	.	.	.	42	47	.
CCSc1nsc(NC(=O)Nc2cccc(F)c2)n1	.	.	.	36	46	60
O=C(NCCC1=CCCCC1)C1CCN(S(=O)(=O)c2ccc(Br)s2)CC1	.	.	.	.	/	/
Cc1cccc2sc(N(CCCN(C)C)C(=O)CCc3ccccc3)nc12	.	.	.	23	61	56
CN(C(=O)c1ccc(S(=O)(=O)NC2CCCC2)cc1)C1CCCCC1	.	.	.	30	46	22
Clc1ccc(-n2c(SC/C=C/c3ccccc3)nnc2-c2cccnc2)cc1	.	.	.	32	27	.
Cc1ccc(SCCNC(=S)Nc2cc(C)ccc2C)cc1	.	.	.	.	/	/
O=C(c1cc2ccccc2oc1=O)N1CCN(c2ccc(N3CCOCC3)nn2)CC1	.	.	.	.	/	/
COC(=O)[C@@H](Cc1ccccc1)NC(=O)Cn1cnc2c(SC)nc(N)nc21	.	/	.	/	/	/
COc1ccc(C(C)NCCC(c2ccc(OC(C)C)cc2)c2ccccc2OC)cc1 (stereo not drawn)	.	.	.	.	/	/
CCOc1ccc(NC(=O)CN(C)C(=O)Cn2cnc3c2c(=O)n(C)c(=O)n3C)cc1OCC	.	/	.	/	/	/
Clc1ccc(SCc2cc(Cl)nc(-c3ccccc3)n2)cc1	.	/	.	.	/	/
O=C(Nc1cccnc1)c1ccc(Cl)c(S(=O)(=O)N2CCc3ccccc32)c1	.	.	.	49	62	80
Cc1ccc(NC(=S)NC2CCSc3ccccc32)cc1 (stereo not drawn)	.	.	.	34	.	39
CC(C)C(c1nnnn1Cc1ccc(F)cc1)N1CCN(Cc2ccc3c(c2)OCO3)CC1 (stereo not drawn)	.	.	.	27	.	25
CC[C@@]1(C(=O)OC)N[C@H](CN(C)S(=O)(=O)c2ccccc2)[C@@H]2C(=O)N(Cc3ccccc3)C(=O)[C@@H]21	.	/	.	/	/	/
SMILES	VLA-4 inh	pCIP destab	JMJD2C inh	GPR7 antag	GPR7 antag conf	MCHR1 antagonist
O=C(O)CC(NC(=O)C1c2ccccc2Oc2ccccc21)c1ccc(Cl)cc1 (stereo not drawn)	.	.	.	35	.	.
Clc1ccc(OCCSc2ncccn2)cc1	.	.	.	.	/	/
O=C1NC(=Nc2ccccc2)c2c1cccc2[N+](=O)[O-]	/	.	.	32.2	.	.
O=C(c1cccc(Cl)c1)N1CCN(C2CCCCC2)CC1	.	.	.	50	.	.
COc1ccc2c(c1)nc(SCC(O)c1ccccc1)n2C (stereo not drawn)	.	.	.	.	/	/
N#CC1=C(N)Oc2cc(N)ccc2C1c1ccc(F)cc1F (stereo not drawn)	.	.	.	34	.	.
C=CCOc1ccc(CN(C)CC(O)COc2cccc3ccccc23)cc1 (stereo not drawn)	.	.	.	33	47	39
CCCCCCN1C2=NCCCN2c2ccccc21	.	.	.	26	.	.
CC(C)Oc1ccc(CC2CCC(=O)N(C)C2=O)cc1 (stereo not drawn)	.	.	.	.	/	/
O=C(CCc1ccccc1)NCC(=O)N/N=C/c1ccc(O)cc1O	.	.	.	.	/	/
CCc1ccc(N(C2C=CS(=O)(=O)C2)S(=O)(=O)c2ccccc2)cc1 (stereo not drawn)	.	.	.	.	/	/
CC(C)[C@H](NC(=O)c1ccccc1F)C(=O)OCCN1C(=O)c2ccccc2C1=O	.	/	.	/	/	/
COc1ccc(OCC(=O)Nc2ccc3nc(C)sc3c2)cc1	.	.	.	.	/	/
CCOC(=O)c1sc(NC(=O)Nc2ccc(Cl)cc2)cc1C	.	.	.	35.3	63.2	72.4
N#Cc1c(C(F)(F)F)cc(-c2ccccc2)nc1SCC(=O)Nc1sc2c(c1C#N)CCC2	.	.	.	.	/	/
COc1ccc(S(=O)(=O)N2CCOCC2)cc1NC(=O)Cc1ccc(Cl)c(Cl)c1	.	.	.	.	/	/
CS(=O)(=O)c1sc(C#N)c2c1C(=O)CC(c1ccccc1)C2 (stereo not drawn)	.	.	.	75	97	94
COc1ccc(NC(=O)CN(C)S(=O)(=O)c2ccccc2)cc1	/	.	.	.	/	/
O=c1[nH]c2cc3c(cc2cc1CN(Cc1ccco1)C(=S)NCCCN1CCOCC1)OCCO3	.	.	.	100	.	.
COc1ccc2nc(NC(=O)CSc3nc(C)cc(=O)[nH]3)sc2c1	.	.	.	.	/	/
CCOC(=O)C1(CCCc2ccccc2)CCN(C2CCSCC2)CC1	/	.	.	43	50	33
COc1cccc(CC(=O)N2CCCC(CO)(Cc3ccc(F)cc3F)C2)c1 (stereo not drawn)	.	.	.	26	.	.
CN1CCC(N(C)CC(=O)Nc2cccc(Oc3ccccc3)c2)CC1	.	.	.	27.5	.	.
COc1ccc(OC)c(NC(=O)NNS(=O)(=O)c2ccc(C)cc2C)c1	.	.	.	.	/	/
Cc1ccccc1CC(=O)N1CCCC(CNC(=O)c2ccc(F)cc2)C1 (stereo not drawn)	.	.	.	.	/	/
SMILES	VLA-4 inh	pCIP destab	JMJD2C inh	GPR7 antag	GPR7 antag conf	MCHR1 antagonist
CCOC(=O)C(C)Oc1cccc2c(=O)n(CC(=O)NCc3ccccc3)ccc12 (stereo not drawn)	.	.	.	22	.	.
CC(=O)Nc1cccc(N=NN2CCCCC2)c1	.	.	/	.	/	/
COC(=O)[C@@]1(Cc2ccc(OC)cc2)[C@H]2c3cc(C(=O)N4CCCC4)n(CCO)c3C[C@H]2CN1C(=O)c1ccccc1	.	.	.	.	/	/
O=C(COC(=O)c1cccc([N+](=O)[O-])c1)NCc1cccs1	.	.	.	.	/	/
N#Cc1ccc(CSCC(=O)O)cc1	.	.	.	.	/	/
CC(=O)Nc1ccc(C(=O)OCCC(C)C)cc1	.	.	.	25	.	.
CC(C)(C)N(NC(=O)OCc1ccccc1)C(=O)c1ccccc1Cl	.	.	.	.	/	/
O=[N+]([O-])c1ccc(S(=O)(=O)NCC2CC3CCC2C3)cc1 (stereo not drawn)	.	.	.	.	/	/
